These results are taken from PubChem BioAssay (NCATS).

The target in experiment [1] is Lysosomal acid glucosylceramidase (Homo sapiens) (UniProt P04062). The experiment can be described thus: Glucocerebrosidase-p2 (AID 348; in the data active means potency below about 10 µM; further: potency means the concentration at half of the fitted maximal effect). The following applies: purified GBA, blue fluorogenic substrate, 40 min. A digest of the protocol:
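Normal human glucocerebrosidase (0.2 nM) with blue fluorogenic substrate (80 uM final) in citrate/phosphate pH 5.9 with 10mM sodium taurocholate, 0.01% tween-20; 40 min RT, NaOH/glycine stop; fluorescence Ex 365/Em 440; AC50 from a titration from 0.6 nM upwards.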

A short description of experiment [2]: AP1 Signaling Pathway (AID 357). Further: on the % scale 0 is the no-effect control and ±100 the full control effect. The following applies: ME-180 AP-1-bla reporter, EGF-induced, beta-lactamase ratio, 5 h; at 7.69 µM (top of the series) unless noted. The method in brief: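 ME-180 cells with beta-lactamase reporter under AP-1 response element, stimulated with EC50 EGF; compounds tested in titration series, 5 h at 37 °C. CCF4 substrate added 2.5 h at room temperature; 460/530 nm emission ratio gave %activity and AC50.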

A short description of experiment [3]: Stat Signaling Pathway (AID 446).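 Further: ME-180 cervical cancer cells given 40 pM IL-6 alongside compound; SIE-controlled beta-lactamase reporter measured as 460/530 nm FRET emission ratio; on the % scale 0 is the no-effect control and ±100 the full control effect.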 Particulars: ME-180 SIE beta-lactamase reporter, IL-6 stimulated, 5 h; at 7.69 µM (top of the series) unless noted. The method in brief:
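Compound effects on IL-6-induced STAT reporter activity were measured in ME-180 cells. After overnight culture, cells were co-treated with 40 pM IL-6 for 5 hrs before beta-lactamase substrate loading at room temperature.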

Experiment [4] deals with Glucocorticoid receptor (Homo sapiens) (UniProt P04150). The experiment can be described thus: GR-EFC Redistribution (AID 451; calls by dose curve; further: potency means the concentration at half of the fitted maximal effect). The following applies: CHO-K1 GR-EFC translocation, beta-gal luminescence, 2 h. A digest of the protocol: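 Translocation of GR-ED fusion to nuclear EA restores b-gal, read by luminescence after 1 h room-temperature detection. Engineered CHO-K1 biosensor cells, 1,000/well, exposed 2 h at 37 C to titrations up to 46 uM final.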

The target of experiment [5] is Mitogen-activated protein kinase 10 (Mus musculus) (UniProt Q61831). The experiment can be described thus: JNK3 AlphaScreen Assay (AID 530).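 Further: kinase came from lysate of stimulated human HepG2 cells; signal reports phosphorylation of biotinylated GST-cJun 1-79 at Ser73 with 10 µM ATP; on the % scale 0 is the no-effect control and ±100 the full control effect.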 The following applies: JNK3 lysate, c-Jun phosphorylation; series mostly up to 57.1 µM. The method in brief:
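qHTS titrations with 15 min compound pre-incubation before adding ATP (10 uM final). Read-out: AlphaScreen of Ser73-phosphorylated biotin-GST-cJun using HepG2 lysate JNK3 activated by IL-1β and TNFα.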
(In general: Bead proximity is the source of the signal in Alpha formats.)

Experiment [6] concerns the target 3',5'-cyclic-AMP phosphodiesterase 4B (Homo sapiens) (UniProt Q07343). The experiment can be described thus: qHTS Assay for Inhibitors of PDE-IV (AID 607; active means well fitted activation curve with a large enough effect in the main read-out, with a control signal flat, not every such curve was filed as active; further: % of control where 0% means no effect). The following applies: HEK293 ACTOne CNG channel cells, membrane potential fluorescence; series mostly up to 22.9 µM. A digest of the protocol:
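ACTOne HEK293 cells carry a modified cAMP-gated CNG channel and express endogenous PDE4; plated 1000 cells/well, compounds up to 22.9 uM final. Membrane-potential dye fluorescence (ex 535/em 590) was read; parental cells received 10 uM forskolin + 100 uM RO 20-1724.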
For orientation: Quantitative high-throughput screening tests each substance at several concentrations.

Experiment [7] in a line: qHTS Assay for Lipid Storage Modulators (AID 1519; calls by dose curve). Particulars: Drosophila S3 cells, BODIPY lipid droplet/cell ratio, laser cytometry, cells loaded with oleic acid; for activity change, negative = inhibition: at 57.5 µM (top of the series). A digest of the protocol:
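Cells seeded at 5,000 per well were treated with compounds over a concentration series and loaded with oleic acid (400 uM, as added). Lipid droplet fluorescence (488 nm excitation, 500-530 nm channel) was read by laser-scanning cytometry and normalized to 20 uM Triacsin C.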

Experiment [8] in a line: Primary qHTS for small molecule stabilizers of the endoplasmic reticulum resident proteome: Secreted ER Calcium Modulated Protein (SERCaMP) assay (AID 1508630; active means well fitted inhibition curve with a large enough effect; further: on the % scale 0 is the no-effect control and ±100 the full control effect). Particulars: SH-SY5Y GLuc-SERCaMP (Gaussia luciferase released on ER calcium loss) secretion, thapsigargin, luminescence; series mostly up to 38.4 µM. The method in brief: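 The SH-SY5Y reporter protocol was run at 3 concentrations up to 38.3 uM (primary) or 11 concentrations (follow-up): 16 h compound, 100 nM thapsigargin for 4 h, then extracellular luciferase luminescence.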

Experiment [9] is described as follows: NFAT Signaling Pathway (AID 444). Particulars: Jurkat NFAT-bla M1, carbachol, beta-lactamase ratio, 5 h; at 7.69 µM (top of the series) unless noted. A digest of the protocol: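 Read-out: CCF4 FRET ratio (460 nm/530 nm) after 1 h RT dye loading, used for %activity and AC50 from titration series. Cells: Jurkat NFAT-β-lactamase/M1 line, treated with compound plus 1 uM carbachol for 5 h, 37 °C.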

Experiment [10] can be described thus: qHTS Assay for Identification of Small Molecule Agonists for Hypoxia Response Element Signaling Pathway (AID 914; active means well fitted activation curve with a large enough effect in the signal ratio, with a control signal flat, not every such curve was filed as active; the % refers to the signal ratio; further: % of control where 0% means no effect). Particulars: ME-180 (cervical carcinoma) HRE-bla reporter, beta-lactamase ratio, CoCl2, 17 h; activation: stronger effect = higher value. The method in brief:
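HRE-bla ME-180 assay for agonist-like enhancement of an EC50 CoCl2 stimulus: 17 h at 37 degrees Celsius, CCF4 for 2.5 h, ratiometric 460/530 nm signal converted to %Activity and fitted to AC50.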

Where [11] appears, read: measured here: cell count channel max response.
[12] abbreviates: measured here: lipid channel max response.

Inconclusive results are not listed. The source made the active and inactive calls. Unless noted, the call rests on the fitted dose curve; in most records, active means well fitted curve in either direction with a large enough effect (not every such curve was filed as active); inconclusive means small, poorly fitted or top-dose-only effect, or another doubt; inactive means flat fitted curve, though single readings scatter.

Chain of Glucocorticoid receptor (Homo sapiens) (P04150 whole entry, looked up, the tested form may be a part): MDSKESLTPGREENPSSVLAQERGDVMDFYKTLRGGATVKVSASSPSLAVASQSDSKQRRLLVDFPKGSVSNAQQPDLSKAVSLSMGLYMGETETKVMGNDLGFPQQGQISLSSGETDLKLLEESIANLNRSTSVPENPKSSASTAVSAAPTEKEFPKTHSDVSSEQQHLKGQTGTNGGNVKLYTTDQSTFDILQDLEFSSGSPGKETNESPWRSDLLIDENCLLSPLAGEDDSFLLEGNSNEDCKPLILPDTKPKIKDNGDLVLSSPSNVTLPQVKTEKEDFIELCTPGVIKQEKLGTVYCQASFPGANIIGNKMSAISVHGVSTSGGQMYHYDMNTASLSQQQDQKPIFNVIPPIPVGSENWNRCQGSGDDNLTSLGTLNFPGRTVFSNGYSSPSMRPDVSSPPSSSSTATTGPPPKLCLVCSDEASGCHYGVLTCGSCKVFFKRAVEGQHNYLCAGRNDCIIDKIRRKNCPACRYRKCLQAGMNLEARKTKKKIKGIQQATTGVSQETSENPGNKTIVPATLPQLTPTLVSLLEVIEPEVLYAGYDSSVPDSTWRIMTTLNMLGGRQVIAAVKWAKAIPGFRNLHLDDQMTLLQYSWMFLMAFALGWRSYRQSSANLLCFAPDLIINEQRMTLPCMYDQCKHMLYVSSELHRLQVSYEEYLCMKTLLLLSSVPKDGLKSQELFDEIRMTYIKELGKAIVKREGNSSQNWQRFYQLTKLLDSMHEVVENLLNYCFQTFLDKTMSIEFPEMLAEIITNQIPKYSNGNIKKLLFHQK
Chain of Lysosomal acid glucosylceramidase (Homo sapiens) (P04062 whole entry, looked up): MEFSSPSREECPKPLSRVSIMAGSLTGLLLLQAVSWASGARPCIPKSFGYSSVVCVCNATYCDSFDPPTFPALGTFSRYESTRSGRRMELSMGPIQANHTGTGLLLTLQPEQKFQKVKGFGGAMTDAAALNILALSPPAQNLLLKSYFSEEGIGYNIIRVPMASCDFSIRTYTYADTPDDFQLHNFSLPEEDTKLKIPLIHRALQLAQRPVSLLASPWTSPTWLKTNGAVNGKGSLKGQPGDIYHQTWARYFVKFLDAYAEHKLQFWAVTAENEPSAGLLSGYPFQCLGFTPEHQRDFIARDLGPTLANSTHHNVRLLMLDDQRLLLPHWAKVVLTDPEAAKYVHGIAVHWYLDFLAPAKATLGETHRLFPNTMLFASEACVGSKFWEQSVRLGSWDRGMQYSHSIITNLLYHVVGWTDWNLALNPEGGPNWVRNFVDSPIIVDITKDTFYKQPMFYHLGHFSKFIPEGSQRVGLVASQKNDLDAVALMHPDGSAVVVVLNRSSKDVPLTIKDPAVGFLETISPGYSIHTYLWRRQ
Chain of 3',5'-cyclic-AMP phosphodiesterase 4B (Homo sapiens) (Q07343 whole entry, looked up): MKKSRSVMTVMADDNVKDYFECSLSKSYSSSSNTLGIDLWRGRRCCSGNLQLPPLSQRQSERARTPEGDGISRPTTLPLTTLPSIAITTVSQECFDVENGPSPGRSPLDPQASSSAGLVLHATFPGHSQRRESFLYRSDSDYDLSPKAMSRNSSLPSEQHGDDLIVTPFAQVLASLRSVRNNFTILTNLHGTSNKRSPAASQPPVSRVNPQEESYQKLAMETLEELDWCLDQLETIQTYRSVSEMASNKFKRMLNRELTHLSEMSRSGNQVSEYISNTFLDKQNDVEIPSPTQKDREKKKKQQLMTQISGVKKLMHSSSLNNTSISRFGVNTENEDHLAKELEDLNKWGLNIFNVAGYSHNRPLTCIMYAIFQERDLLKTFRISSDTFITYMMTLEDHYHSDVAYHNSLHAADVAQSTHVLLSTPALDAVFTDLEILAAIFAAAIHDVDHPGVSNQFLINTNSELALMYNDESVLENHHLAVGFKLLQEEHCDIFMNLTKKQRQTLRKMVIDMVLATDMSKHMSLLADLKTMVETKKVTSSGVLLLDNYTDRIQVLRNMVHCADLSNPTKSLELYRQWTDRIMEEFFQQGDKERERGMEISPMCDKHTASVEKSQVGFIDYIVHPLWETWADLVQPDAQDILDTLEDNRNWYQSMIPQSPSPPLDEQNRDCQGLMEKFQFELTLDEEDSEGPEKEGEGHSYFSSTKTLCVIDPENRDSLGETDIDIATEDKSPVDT

Consider `O=C(c1ccncc1)N1CCC2(CC1)CN(c1ccncc1)C2`, for which the results for the Potency in [1] and in experiment [4] were > 11.4 µM (inactive) and > 46 µM (inactive), respectively. In addition, the values for the activity change, negative = inhibition in experiment [2] and in experiment [7] were 6.26% (inactive) and 1.59% (inactive), respectively. The activity, negative = inhibition in [3] was 1.34% (inactive). The Potency result in experiment [5] and in experiment [6] was “inactive” throughout. The max response was -20.1% in experiment [7] (setting [11]) and -17.6% in [7] (setting [12]). In experiment [8], the result was inactive.

For `O=C(c1csnn1)N1CCC2(CCN(Cc3cc(C(F)(F)F)cc(C(F)(F)F)c3)CC2)CC1`, the results for the Potency in experiment [1] and in [4] were > 11.4 µM (inactive) and > 46 µM (inactive), respectively. Further, the activity change, negative = inhibition in experiment [2] is 11.5% (inactive); in experiment [7], 1.96% (inactive). Moreover, the activity, negative = inhibition in [3] is 4.05% (inactive). In addition, the Potency result in [5] and in [6] was “inactive” in each case. For the same compound, the max response in experiment [7] (setting [11]) stood at 7.55%; in experiment [7] (setting [12]) it was 11.7%. For the same compound, the outcome in experiment [8] was inactive.

On to `COc1ccc(C(=O)N2CCC3(CC2)CN(c2ccc(-c4ccccc4)cc2)C3)cc1`, for which the Potency in experiment [1] is > 11.4 µM (inactive); in experiment [4] it was > 46 µM (inactive). For the same compound, the activity change, negative = inhibition is -5.62% (inactive) in experiment [2], -9.07% (inactive) in experiment [9] and -3.67% (inactive) in [7]. Besides, the Potency entry in experiment [5] and in [6] was “inactive” in each case. Further, the values for the max response in experiment [7] (setting [11]) and in [7] (setting [12]) were 9.2% and 7.61%, respectively. In addition, in experiment [8], the result was inactive.

As to `Cc1noc(C)c1C(=O)N1CCC2(CC1)CCN(c1ccccn1)CC2`, the values for the Potency in experiment [1] and in [4] were > 11.4 µM (inactive) and > 46 µM (inactive), respectively. For the same compound, the activity change, negative = inhibition in experiment [2] was 0.789% (inactive); in experiment [7], 5.25% (inactive). Moreover, the activity, negative = inhibition in experiment [3] was -0.0391% (inactive). For the same compound, the Potency result in experiment [5] and in [6] was “inactive” each time. Besides, the max response in experiment [7] (setting [11]) was found to be 8.43%; in experiment [7] (setting [12]) it was 16.7%. Besides, the result in experiment [8] was inactive.

As for `CC(=O)N1CCC2(CC1)CN(c1cccc(-c3ccccc3)c1)C2`, the Potency in [1] is > 11.4 µM (inactive). In addition, the activity change, negative = inhibition was -4.65% (inactive) in experiment [2], 16.1% (inactive) in [9] and 6.04% (inactive) in [7]. Moreover, in experiment [3], the activity, negative = inhibition is 1.02% (inactive). Besides, the Potency entry in [5] and in experiment [6] was “inactive” each time. The figures for the max response in experiment [7] (setting [11]) and in experiment [7] (setting [12]) were 6.96% and 17.4%, respectively. The result in [8] was inactive.

With `COc1ccc(NC(=O)N2CCCC3(CCN(C(C)=O)CC3)C2)cc1`, the Potency in experiment [1] is > 11.4 µM (inactive); in [4], > 46 µM (inactive). For the same compound, the values for the activity change, negative = inhibition in experiment [2], in experiment [9] and in experiment [7] were -2.44% (inactive), 11.5% (inactive) and 5.88% (inactive), respectively. The activity, negative = inhibition in experiment [3] is -0.377% (inactive). The Potency entry in [5] and in experiment [6] was “inactive” throughout. In addition, the activation in experiment [10] was -9.1% (inactive). Also, the max response in experiment [7] (setting [11]) is 10.9%; in experiment [7] (setting [12]) it was 18.6%. The result in experiment [8] was inactive.

As to `COc1ccccc1CN1CC2(CCN(C(=O)c3cc(C(F)(F)F)cc(C(F)(F)F)c3)CC2)C1`, the results for the Potency in experiment [1] and in experiment [4] were > 11.4 µM (inactive) and > 46 µM (inactive), respectively. Besides, the activity change, negative = inhibition in experiment [2] was 1.43% (inactive); in [7], -1.27% (inactive). The activity, negative = inhibition in [3] was 3.93% (inactive). Further, the Potency result in experiment [5] was “inactive”. Besides, the max response in experiment [7] (setting [11]) was 11.2%; in experiment [7] (setting [12]) it was 10.9%. Also, the result in experiment [8] was inactive.

In the case of `N#Cc1ccc(CN2CCC3(CCNCC3)CC2)cc1`, the Potency in experiment [1] was > 11.4 µM (inactive); in experiment [4] it was > 46 µM (inactive). The activity change, negative = inhibition in experiment [2] is 1.45% (inactive); in experiment [7] it was 1.87% (inactive). The activity, negative = inhibition in experiment [3] was 2.48% (inactive). For the same compound, the Potency entry in experiment [5] and in [6] was “inactive” throughout. The max response in [7] (setting [11]) came out at 9.11%; in experiment [7] (setting [12]) it was 14.9%. Besides, the result in [8] was inactive.
